Source: PubChem BioAssay
Sampled rows, rich in hits. Any-hit rate of the full collection: about 10%.
PLK1 PBD block – PLK1 (human) polo-box domain binding inhibition | P53350 | Plk1 PBD binding of FITC phosphopeptide, fluorescence polarization | Potency, µM, for the others: max response, negative = inhibition, most hits filed as inhibitors | actives 2.8% (n = 360,000) | AID 720504; further: potency means the concentration at half of the fitted maximal effect; series mostly up to about 57 µM; nearly all actives have a fitted effect of over 65% in size
Target sequence (P53350 whole entry, looked up, the tested form may be a part): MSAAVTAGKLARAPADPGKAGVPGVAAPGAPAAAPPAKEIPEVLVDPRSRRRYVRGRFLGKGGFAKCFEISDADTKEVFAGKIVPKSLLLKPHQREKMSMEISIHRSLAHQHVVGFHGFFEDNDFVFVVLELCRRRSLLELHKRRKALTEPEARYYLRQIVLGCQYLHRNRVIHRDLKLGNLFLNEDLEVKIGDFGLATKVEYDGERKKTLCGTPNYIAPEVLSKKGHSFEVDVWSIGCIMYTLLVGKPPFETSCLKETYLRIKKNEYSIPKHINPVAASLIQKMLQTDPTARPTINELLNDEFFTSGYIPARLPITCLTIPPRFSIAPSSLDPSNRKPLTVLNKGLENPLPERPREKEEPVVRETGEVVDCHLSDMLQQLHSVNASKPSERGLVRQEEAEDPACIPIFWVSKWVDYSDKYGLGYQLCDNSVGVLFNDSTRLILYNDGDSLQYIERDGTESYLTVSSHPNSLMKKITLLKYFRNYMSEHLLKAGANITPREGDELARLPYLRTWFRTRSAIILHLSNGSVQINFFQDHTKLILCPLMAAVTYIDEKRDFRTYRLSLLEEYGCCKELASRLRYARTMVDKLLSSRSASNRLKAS
VDR inhibitor – blocks the human vitamin D receptor | P11473 | VDR-SRC2-3 peptide fluorescence polarization, 2 h | Potency, µM, for inactives: max response, negative = inhibition, hits mostly inhibitors | actives 0.93% (n = 400,000); further: potency means the concentration at half of the fitted maximal effect
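After 23 nl compound addition and a short centrifugation, plates sat for 2 hours at ambient temperature; polarization of fluorescence then indicated loss of VDR binding to peptide SRC2-3.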
G9a block – G9a (human) methyltransferase inhibition | AID 504332 | actives 8.8% (n = 350,000) | Potency, µM (titrated, usually from 102 µM), inactives show at the highest dose activity, negative = inhibition, actives largely listed as inhibitors | G9a H3K9 monomethylation, AlphaScreen, 2 h | Q96KQ7; further: potency means the concentration at half of the fitted maximal effect; nearly all actives have a fitted effect of over 75% in size
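G9a (20 nM) preincubated 15 min RT with compounds, then 500 nM biotinylated H3K9 peptide and 20 uM SAM added; 2 h RT reaction. Monomethyl-H3K9 product detected by AlphaScreen with anti-H3K9me1 antibody, streptavidin donor and anti-rabbit IgG acceptor beads.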
MmCpn inh – M. maripaludis TRiC chaperonin inhibition. purified Mm-Cpn ATPase, ADP Transcreener TR-FRET. Potency, µM (highest dose often 76.9 µM), without a hit: at the top dose activity, negative = inhibition, most hits filed as inhibitors. actives 0.031% (n = 330,000). AID 504842; further: potency means the concentration at half of the fitted maximal effect; nearly all actives have a fitted effect of over 80% in size
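Purified archaeal chaperonin (25 nM final) was preincubated with compound for 10 min at 37°C, then ATP (10 uM final) was added for 30 min at 37°C in Tris pH 7.4/KCl/MgCl2/DTT buffer. ADP was quantified by HTRF Transcreener TR-FRET.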
Sfp PPTase inh – blocks B. subtilis Sfp PPTase activity; Q9F4F7; Biochemical Sfp PPTase activity, qHTS; Potency, µM, without a hit: largest response in the series, negative = inhibition, usual class: inhibitors; actives 3.5% (n = 310,000); AID 1490;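 further: the enzyme is Sfp with the accession as filed and its product quenches rhodamine fluorescence; potency means the concentration at half of the fitted maximal effect; 0% = enzyme reaction without inhibitor and -100% = no enzyme wells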
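Buffer: 50 mM Hepes-Na pH 7.6, 10 mM MgCl2, 0.01% Nonidet P-40, 0.01% BSA. Enzyme 15 nM, pre-exposed to compound 15 min; substrates then added and fluorescence change tracked over 30 min.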
CCT chaperon mod – cytosolic chaperonin activity modulation. purified chaperonin ATPase assay, HTRF ADP detection, 30 min. activity change, % (no concentration beside the values), hits read low. AID 651819. actives 0.3% (n = 360,000); in the data active means activity change below about -30%
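First, chaperonin was dispensed at 40 nM or 20 nM final depending on batch activity. Next, compounds were pinned at 76 uM and ATP added at 10 uM. After 30 min at 37 °C, ADP detection reagents ran 30 min at ambient temperature.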
The depositor's hits bear a star; [ ] = dose if it differs, or a comment. Unless noted, the call rests on the fitted dose curve; in most records, active means well fitted curve in the direction sought with a large enough effect; inconclusive means small, poorly fitted or top-dose-only effect, or another doubt; inactive means no such curve, though single readings can be large; an effect the other way counts as inactive or inconclusive. Unless noted, on the % scale 0 is the no-effect control and ±100 the full control effect.

Results for N#Cc1c(-c2ccc(F)cc2)cc(-c2cccs2)nc1SCC(=O)O ?
PLK1 PBD block: inconclusive; VDR inhibitor: 4%; G9a block: 16%; MmCpn inh: -5%; Sfp PPTase inh: 2%; CCT chaperon mod: 1

Results for O=C1C=CC(=O)N1c1ccc2c(c1)Cc1cc(F)ccc1-2 ?
PLK1 PBD block: inconclusive; VDR inhibitor: inconclusive; CCT chaperon mod: 0

What do the screens show for `Cc1cc(S(=O)(=O)ON2C(=O)c3ccccc3C2=O)ccc1F`?
PLK1 PBD block: 6.7µM*; VDR inhibitor: 32µM*; G9a block: 7.1µM*; MmCpn inh: -2%; Sfp PPTase inh: 11µM*; CCT chaperon mod: 1

What do the screens show for `O=C1CCCCCN1Cc1nnc(SCc2nc3ccccc3s2)n1-c1ccccn1`?
PLK1 PBD block: inconclusive; VDR inhibitor: 0%; G9a block: 50µM*; MmCpn inh: 1%; Sfp PPTase inh: 3%; CCT chaperon mod: -7

What do the screens show for `C#CCCc1cscc1/C=[N+](\[O-])c1ccc(C(=O)OCC)cc1`?
PLK1 PBD block: 7.5µM*; VDR inhibitor: inconclusive; G9a block: 7%[0.501 µM]; MmCpn inh: -7%; CCT chaperon mod: -2

Results for Cc1cc(C)cc(NC(=O)C2CCN(S(=O)(=O)c3cn(C)cn3)CC2)c1 ?
VDR inhibitor: 3%; G9a block: -1%[12.7 µM]

Results for CC[n+]1c(/C=C/Nc2ccccc2)sc2ccccc21 ?
PLK1 PBD block: -14%; VDR inhibitor: 21%; G9a block: 7.9µM*; MmCpn inh: -1%; Sfp PPTase inh: -18%; CCT chaperon mod: 1

What do the screens show for `CC(=O)c1ccc(NC(=O)CSc2nnc3ccc(-c4ccc(F)cc4)nn23)cc1`?
VDR inhibitor: -6%; G9a block: 7%[59 µM]

What do the screens show for `Cc1oc(-c2cccc(Cl)c2)nc1CS(=O)(=O)CC(=O)NC1CC1`?
PLK1 PBD block: -20%; VDR inhibitor: -2%; G9a block: 50µM*; MmCpn inh: 2%; Sfp PPTase inh: 10%; CCT chaperon mod: 2

What do the screens show for `O=C(Nc1ccc(F)c(Cl)c1)Nc1c[nH]c(=O)[nH]c1=O`?
VDR inhibitor: 7%; G9a block: 2%[59 µM]

How did Cc1ccc(S(=O)(=O)N2CCCC2C(=O)OCC(=O)Nc2ccc3c(c2)OCO3)cc1 (stereo unspecified) do in these assays?
PLK1 PBD block: 1%; VDR inhibitor: 2%; G9a block: -16%[59 µM]; MmCpn inh: 1%; Sfp PPTase inh: 6%; CCT chaperon mod: 1

Results for O=C1CCc2cc(S(=O)(=O)Nc3cccc(F)c3)cc3c2N1CC3 ?
PLK1 PBD block: 10%; VDR inhibitor: 1%; G9a block: 4%[2.33 µM]; MmCpn inh: -4%; CCT chaperon mod: 3

How did Cc1c(C(=O)Oc2ccc(Br)cc2)sc2ncn(Cc3ccccc3F)c(=O)c12 do in these assays?
VDR inhibitor: -3%; G9a block: -5%[59 µM]

Results for Cc1ccc(C(=O)Nc2cc(S(=O)(=O)N3CCOCC3)ccc2N2CCCC2)cc1 ?
PLK1 PBD block: 1%; VDR inhibitor: 0%; G9a block: inconclusive; MmCpn inh: 1%; CCT chaperon mod: 1

What do the screens show for `CN(C)c1ncc2nc(-c3ccccc3)c(=O)n(Cc3cccs3)c2n1`?
VDR inhibitor: 11%; G9a block: -4%[0.501 µM]; Sfp PPTase inh: 16%

What do the screens show for `Cc1cccc(C)c1N=Nc1c(C)cc(O)cc1C`?
PLK1 PBD block: -9%; VDR inhibitor: 4%; G9a block: 35µM*; MmCpn inh: -2%; Sfp PPTase inh: 6%; CCT chaperon mod: -10

How did COc1ccc(S(=O)(=O)N2CCN(C(=O)C3COc4ccccc4O3)CC2)cc1 (stereo unspecified) do in these assays?
PLK1 PBD block: 11µM*; VDR inhibitor: 4%; G9a block: inconclusive; MmCpn inh: 0%; CCT chaperon mod: -1

What do the screens show for `O=C(O)CCCN1C(=O)C(=O)/C(=C(/O)c2ccccc2)C1/C=C/c1ccccc1` (stereo unspecified)?
PLK1 PBD block: 13µM*; VDR inhibitor: inconclusive; G9a block: 22%[0.501 µM]; MmCpn inh: 3%; Sfp PPTase inh: 8%; CCT chaperon mod: 1

Results for Cc1ccc(S(=O)(=O)NC(=O)c2cc(C)n(-c3ccc(N(C)C)cc3)c2C)cc1 ?
PLK1 PBD block: -9%; VDR inhibitor: inconclusive; G9a block: 45µM*; MmCpn inh: 1%; Sfp PPTase inh: -19%; CCT chaperon mod: -1

How did Cc1ccc(C)c(NC(=O)CSc2c3c(nc4ccc(Cl)cc24)CCCC3)c1 do in these assays?
VDR inhibitor: -20%; G9a block: -8%[59 µM]

Results for CCN(CC)c1ccc(NC(=O)c2ccc(S(=O)(=O)N3CCOCC3)cc2)cc1 ?
PLK1 PBD block: 6%; VDR inhibitor: 0%; MmCpn inh: -4%; CCT chaperon mod: 2

What do the screens show for `Cc1ccc2ccccc2[n+]1CCCS(=O)(=O)[O-]`?
PLK1 PBD block: -26%; VDR inhibitor: 5%; G9a block: 50µM*; MmCpn inh: 0%; Sfp PPTase inh: 24%; CCT chaperon mod: 0

Results for CN(C)c1ccc(NC(=O)CSc2nnc(-c3cccs3)n2Cc2ccco2)cc1 ?
PLK1 PBD block: 0%; VDR inhibitor: -10%; G9a block: 10µM*; MmCpn inh: -5%; Sfp PPTase inh: 1%; CCT chaperon mod: 0

What do the screens show for `COCCCNC(=O)c1ccc(N2CCCC2)c(NS(=O)(=O)c2ccc(C)cc2)c1`?
PLK1 PBD block: -7%; VDR inhibitor: 13%; G9a block: 7.9µM*; MmCpn inh: -2%; Sfp PPTase inh: inconclusive; CCT chaperon mod: -1

Results for O=C1C=CC(=O)N1N(c1ccccc1)c1ccccc1 ?
PLK1 PBD block: 4.7µM*; VDR inhibitor: 13µM*; G9a block: 1.8µM*; MmCpn inh: 1%; Sfp PPTase inh: 32µM*; CCT chaperon mod: -2

What do the screens show for `CN1C(=O)Cc2cc(S(=O)(=O)CCC(=O)Nc3ccc(Cl)cc3)ccc21`?
VDR inhibitor: 9%; G9a block: -18%[59 µM]

Results for CCOc1ccccc1NC(=O)Cc1coc2c(C)c(C)ccc12 ?
VDR inhibitor: 7%; G9a block: -18%[59 µM]

Results for COc1ccc(C(C)=NNc2ccc([N+](=O)[O-])cc2S(=O)(=O)Nc2ccccc2C(=O)O)c(OC)c1 ?
PLK1 PBD block: 21µM*; VDR inhibitor: inconclusive; MmCpn inh: -3%; CCT chaperon mod: 0
